Assay results reported in ChEMBL document CHEMBL1961873, “Compounds: GSK PKIS; Assays: Nanosyn kinase panel” (2012).

What was measured:
[1] = target: Tyrosine-protein kinase CSK (Homo sapiens) (UniProt P41240); details: at 1 µM;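 note: each value is an averaged inhibition reading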
[2] = target: T1, Discoidin domain-containing receptor 2 (Homo sapiens) (UniProt Q16832); details: at 0.1 µM
T1 sequence (whole entry): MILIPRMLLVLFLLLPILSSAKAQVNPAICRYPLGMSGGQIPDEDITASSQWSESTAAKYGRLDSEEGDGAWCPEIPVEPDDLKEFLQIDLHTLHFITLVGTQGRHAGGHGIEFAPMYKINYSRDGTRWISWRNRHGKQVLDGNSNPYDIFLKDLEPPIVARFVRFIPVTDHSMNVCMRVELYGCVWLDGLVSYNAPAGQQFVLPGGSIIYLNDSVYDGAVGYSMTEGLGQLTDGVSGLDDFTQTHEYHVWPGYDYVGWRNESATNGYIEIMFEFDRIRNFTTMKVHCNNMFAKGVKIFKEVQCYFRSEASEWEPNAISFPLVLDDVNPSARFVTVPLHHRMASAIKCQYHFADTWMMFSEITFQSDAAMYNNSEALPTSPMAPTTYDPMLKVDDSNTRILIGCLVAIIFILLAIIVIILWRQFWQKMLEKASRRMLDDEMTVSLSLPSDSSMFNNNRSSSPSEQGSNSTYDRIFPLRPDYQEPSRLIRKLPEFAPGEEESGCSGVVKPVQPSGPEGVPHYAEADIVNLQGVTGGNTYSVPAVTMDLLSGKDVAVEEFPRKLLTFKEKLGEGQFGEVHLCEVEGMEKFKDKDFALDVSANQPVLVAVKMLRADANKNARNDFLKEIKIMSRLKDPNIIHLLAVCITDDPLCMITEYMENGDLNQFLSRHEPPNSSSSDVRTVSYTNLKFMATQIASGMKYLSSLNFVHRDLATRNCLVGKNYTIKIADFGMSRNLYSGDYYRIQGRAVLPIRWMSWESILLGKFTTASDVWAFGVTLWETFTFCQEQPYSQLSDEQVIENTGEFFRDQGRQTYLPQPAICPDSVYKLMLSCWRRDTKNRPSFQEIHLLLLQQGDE

[3] = target: T1, Discoidin domain-containing receptor 2 (Homo sapiens); details: at 1 µM
[4] = target: Epidermal growth factor receptor (Homo sapiens) (UniProt P00533); details: at 0.1 µM
[5] = target: Epidermal growth factor receptor (Homo sapiens) (UniProt P00533); details: at 1 µM
[6] = tested on: Epidermal growth factor receptor (Homo sapiens), P00533 [L858R]; details: at 0.1 µM
Chain of Epidermal growth factor receptor (Homo sapiens), P00533 [L858R] (P00533 whole entry L858R): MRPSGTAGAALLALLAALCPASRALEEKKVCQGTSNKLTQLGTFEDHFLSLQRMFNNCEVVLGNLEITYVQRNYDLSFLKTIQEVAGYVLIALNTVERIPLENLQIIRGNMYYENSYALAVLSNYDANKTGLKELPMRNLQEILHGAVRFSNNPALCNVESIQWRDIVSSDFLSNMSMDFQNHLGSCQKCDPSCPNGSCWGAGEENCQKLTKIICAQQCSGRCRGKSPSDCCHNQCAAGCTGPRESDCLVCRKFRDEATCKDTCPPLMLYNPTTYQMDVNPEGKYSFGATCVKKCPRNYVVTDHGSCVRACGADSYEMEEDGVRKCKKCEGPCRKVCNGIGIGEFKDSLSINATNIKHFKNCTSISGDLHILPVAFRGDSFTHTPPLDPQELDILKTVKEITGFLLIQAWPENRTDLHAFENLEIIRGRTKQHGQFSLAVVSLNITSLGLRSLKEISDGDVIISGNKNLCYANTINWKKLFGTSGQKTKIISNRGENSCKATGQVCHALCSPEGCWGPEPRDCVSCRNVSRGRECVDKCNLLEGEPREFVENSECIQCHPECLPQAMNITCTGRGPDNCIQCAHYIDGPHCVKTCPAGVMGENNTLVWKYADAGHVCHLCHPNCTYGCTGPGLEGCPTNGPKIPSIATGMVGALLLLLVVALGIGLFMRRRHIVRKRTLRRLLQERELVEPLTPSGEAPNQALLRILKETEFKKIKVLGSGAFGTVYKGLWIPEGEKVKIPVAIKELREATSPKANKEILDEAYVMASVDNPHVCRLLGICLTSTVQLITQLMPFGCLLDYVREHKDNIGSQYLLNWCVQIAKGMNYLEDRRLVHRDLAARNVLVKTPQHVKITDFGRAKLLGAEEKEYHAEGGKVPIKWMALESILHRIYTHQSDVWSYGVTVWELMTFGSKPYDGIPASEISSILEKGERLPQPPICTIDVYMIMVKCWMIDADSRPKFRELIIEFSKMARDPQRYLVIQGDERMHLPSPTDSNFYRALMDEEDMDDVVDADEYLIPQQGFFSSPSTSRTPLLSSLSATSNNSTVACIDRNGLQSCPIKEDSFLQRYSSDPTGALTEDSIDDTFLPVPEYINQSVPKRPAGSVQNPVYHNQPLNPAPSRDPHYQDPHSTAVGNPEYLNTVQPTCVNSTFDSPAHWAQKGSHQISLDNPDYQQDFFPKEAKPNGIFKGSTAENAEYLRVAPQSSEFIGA

[7] = tested on: Epidermal growth factor receptor (Homo sapiens), P00533 [L858R]; details: at 1 µM
[8] = tested on: Epidermal growth factor receptor (Homo sapiens), P00533 [L861Q]; details: at 0.1 µM
Chain of Epidermal growth factor receptor (Homo sapiens), P00533 [L861Q] (P00533 whole entry L861Q): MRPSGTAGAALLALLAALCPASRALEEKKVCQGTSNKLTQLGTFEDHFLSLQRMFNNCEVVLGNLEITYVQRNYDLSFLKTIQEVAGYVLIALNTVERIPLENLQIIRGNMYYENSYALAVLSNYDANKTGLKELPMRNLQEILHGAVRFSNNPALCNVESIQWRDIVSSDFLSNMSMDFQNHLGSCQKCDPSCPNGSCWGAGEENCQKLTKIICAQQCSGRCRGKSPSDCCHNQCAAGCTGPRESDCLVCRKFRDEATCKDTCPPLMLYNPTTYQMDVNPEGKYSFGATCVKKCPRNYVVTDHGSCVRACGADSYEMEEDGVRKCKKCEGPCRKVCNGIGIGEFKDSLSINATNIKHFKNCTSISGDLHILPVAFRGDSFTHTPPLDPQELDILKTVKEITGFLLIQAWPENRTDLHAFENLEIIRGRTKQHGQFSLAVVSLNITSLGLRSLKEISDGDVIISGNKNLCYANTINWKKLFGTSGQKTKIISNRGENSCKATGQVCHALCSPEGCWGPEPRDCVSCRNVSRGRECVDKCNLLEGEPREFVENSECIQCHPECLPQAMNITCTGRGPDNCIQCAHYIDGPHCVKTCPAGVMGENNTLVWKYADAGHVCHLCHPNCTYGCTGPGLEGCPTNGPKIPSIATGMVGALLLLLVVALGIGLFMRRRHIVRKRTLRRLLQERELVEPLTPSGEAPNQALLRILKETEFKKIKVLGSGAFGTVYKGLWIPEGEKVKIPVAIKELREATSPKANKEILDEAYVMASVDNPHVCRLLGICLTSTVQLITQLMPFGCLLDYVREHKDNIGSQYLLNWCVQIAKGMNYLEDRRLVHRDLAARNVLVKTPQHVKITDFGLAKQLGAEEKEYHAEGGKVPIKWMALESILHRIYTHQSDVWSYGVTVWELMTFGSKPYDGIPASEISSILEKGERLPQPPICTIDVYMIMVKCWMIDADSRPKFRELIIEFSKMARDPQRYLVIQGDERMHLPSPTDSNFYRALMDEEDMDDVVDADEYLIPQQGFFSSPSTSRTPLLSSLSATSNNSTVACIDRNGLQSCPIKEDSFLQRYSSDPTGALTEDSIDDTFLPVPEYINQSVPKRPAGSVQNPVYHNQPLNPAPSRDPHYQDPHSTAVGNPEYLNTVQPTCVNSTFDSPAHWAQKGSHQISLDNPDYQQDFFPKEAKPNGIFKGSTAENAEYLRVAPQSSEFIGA

[9] = tested on: Epidermal growth factor receptor (Homo sapiens), P00533 [L861Q]; details: at 1 µM
[10] = tested on: Epidermal growth factor receptor (Homo sapiens), P00533 [T790M]; details: at 0.1 µM
[11] = tested on: Epidermal growth factor receptor (Homo sapiens), P00533 [T790M]; details: at 1 µM
[12] = tested on: Epidermal growth factor receptor (Homo sapiens), P00533 [L858R,T790M]; details: at 0.1 µM
Chain of Epidermal growth factor receptor (Homo sapiens), P00533 [L858R,T790M] (P00533 whole entry T790M/L858R, looked up): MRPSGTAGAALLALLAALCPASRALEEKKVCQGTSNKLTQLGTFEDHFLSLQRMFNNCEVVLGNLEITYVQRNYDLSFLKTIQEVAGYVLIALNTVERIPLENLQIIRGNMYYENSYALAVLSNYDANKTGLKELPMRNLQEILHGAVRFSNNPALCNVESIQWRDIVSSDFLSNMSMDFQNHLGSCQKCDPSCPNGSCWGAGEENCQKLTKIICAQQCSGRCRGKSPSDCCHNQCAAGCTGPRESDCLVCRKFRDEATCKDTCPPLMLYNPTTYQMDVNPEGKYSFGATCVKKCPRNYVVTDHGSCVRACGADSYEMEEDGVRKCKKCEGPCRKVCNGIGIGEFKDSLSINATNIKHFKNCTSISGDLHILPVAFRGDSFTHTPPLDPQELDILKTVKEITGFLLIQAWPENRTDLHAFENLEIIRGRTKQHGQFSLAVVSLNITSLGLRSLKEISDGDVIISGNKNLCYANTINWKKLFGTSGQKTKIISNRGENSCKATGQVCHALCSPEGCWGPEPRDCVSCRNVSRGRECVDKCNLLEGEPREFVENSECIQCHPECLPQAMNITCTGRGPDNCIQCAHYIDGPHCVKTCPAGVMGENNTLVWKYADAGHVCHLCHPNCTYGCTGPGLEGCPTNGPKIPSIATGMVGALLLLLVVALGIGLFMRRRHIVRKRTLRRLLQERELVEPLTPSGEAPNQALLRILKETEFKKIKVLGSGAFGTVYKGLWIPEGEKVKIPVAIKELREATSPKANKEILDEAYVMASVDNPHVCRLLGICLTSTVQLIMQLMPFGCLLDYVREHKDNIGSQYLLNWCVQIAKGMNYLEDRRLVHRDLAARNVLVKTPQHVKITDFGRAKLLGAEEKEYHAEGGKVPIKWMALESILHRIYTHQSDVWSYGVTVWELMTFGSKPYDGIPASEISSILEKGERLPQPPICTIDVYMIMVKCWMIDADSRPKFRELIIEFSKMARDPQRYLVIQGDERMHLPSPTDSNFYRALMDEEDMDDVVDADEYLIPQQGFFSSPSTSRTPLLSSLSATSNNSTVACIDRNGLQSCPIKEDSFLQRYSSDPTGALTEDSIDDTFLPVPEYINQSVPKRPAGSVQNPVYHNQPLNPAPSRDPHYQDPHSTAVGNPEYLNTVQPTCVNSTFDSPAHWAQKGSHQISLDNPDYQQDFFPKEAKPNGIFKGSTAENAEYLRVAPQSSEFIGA

[13] = tested on: Epidermal growth factor receptor (Homo sapiens), P00533 [L858R,T790M]; details: at 1 µM
[14] = target: Ephrin type-A receptor 2 (Homo sapiens) (UniProt P29317); details: at 0.1 µM
Chain of Ephrin type-A receptor 2 (Homo sapiens) (P29317 whole entry): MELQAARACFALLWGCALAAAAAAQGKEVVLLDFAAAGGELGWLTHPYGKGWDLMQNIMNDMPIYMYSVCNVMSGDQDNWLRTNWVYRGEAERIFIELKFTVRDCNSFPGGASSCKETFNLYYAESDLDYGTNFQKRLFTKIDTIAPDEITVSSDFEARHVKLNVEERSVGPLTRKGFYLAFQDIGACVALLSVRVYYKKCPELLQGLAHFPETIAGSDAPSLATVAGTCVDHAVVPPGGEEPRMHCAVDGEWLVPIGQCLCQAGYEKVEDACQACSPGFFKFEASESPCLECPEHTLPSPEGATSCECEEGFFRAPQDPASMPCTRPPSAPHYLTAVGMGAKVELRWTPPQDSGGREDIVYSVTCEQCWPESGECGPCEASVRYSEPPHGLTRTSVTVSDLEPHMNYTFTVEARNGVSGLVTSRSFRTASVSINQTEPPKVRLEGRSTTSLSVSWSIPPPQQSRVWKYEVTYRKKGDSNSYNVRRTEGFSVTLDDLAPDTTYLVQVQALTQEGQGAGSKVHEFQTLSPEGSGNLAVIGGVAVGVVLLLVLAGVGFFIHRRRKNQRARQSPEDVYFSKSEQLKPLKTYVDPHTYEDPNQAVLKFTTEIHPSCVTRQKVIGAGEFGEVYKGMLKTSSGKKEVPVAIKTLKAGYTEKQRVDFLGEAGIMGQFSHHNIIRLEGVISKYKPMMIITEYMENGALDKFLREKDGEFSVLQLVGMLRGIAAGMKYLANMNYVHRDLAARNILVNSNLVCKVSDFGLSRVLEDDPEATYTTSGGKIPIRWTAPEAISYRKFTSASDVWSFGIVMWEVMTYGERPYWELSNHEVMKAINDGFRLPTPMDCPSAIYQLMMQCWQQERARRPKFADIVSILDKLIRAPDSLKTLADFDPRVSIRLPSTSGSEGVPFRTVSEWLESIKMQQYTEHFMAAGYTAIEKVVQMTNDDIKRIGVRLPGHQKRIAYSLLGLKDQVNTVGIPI

[15] = target: Ephrin type-A receptor 2 (Homo sapiens) (UniProt P29317); details: at 1 µM
[16] = target: T2, Ephrin type-A receptor 3 (Homo sapiens) (UniProt P29320); details: at 0.1 µM
T2 sequence (whole entry): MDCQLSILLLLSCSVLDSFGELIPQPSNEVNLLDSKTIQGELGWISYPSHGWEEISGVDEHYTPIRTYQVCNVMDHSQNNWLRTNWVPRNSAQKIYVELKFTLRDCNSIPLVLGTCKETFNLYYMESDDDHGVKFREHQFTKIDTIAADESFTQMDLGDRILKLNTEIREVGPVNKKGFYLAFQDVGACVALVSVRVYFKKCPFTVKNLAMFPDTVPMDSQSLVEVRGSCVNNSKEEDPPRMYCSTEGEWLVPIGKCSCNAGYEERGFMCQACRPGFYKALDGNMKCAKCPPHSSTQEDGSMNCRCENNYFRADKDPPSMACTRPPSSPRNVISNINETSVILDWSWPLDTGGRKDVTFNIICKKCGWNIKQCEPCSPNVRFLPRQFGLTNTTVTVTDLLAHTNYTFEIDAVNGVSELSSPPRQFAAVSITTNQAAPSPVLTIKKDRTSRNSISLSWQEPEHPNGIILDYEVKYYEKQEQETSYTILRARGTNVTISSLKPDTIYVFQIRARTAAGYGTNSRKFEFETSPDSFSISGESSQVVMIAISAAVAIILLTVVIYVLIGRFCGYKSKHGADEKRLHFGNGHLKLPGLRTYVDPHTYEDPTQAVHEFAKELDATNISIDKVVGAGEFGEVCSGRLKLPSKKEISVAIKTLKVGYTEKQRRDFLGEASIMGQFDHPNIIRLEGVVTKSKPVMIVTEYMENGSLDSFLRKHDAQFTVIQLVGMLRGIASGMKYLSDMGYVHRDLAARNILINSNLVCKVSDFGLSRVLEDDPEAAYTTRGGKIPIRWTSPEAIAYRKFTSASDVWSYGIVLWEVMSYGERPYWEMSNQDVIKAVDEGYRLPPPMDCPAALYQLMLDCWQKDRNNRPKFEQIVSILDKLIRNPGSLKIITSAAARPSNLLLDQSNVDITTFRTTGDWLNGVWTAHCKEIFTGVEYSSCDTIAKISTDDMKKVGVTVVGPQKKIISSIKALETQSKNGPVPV

[17] = target: T2, Ephrin type-A receptor 3 (Homo sapiens); details: at 1 µM
[18] = target: Ephrin type-A receptor 4 (Homo sapiens) (UniProt P54764); details: at 0.1 µM
[19] = target: Ephrin type-A receptor 4 (Homo sapiens) (UniProt P54764); details: at 1 µM
[20] = target: T3, Ephrin type-B receptor 2 (Homo sapiens) (UniProt P29323); details: at 0.1 µM;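 note: reported as mean inhibition of EPHB2, from the GSK PKIS dataset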
T3 sequence (whole entry): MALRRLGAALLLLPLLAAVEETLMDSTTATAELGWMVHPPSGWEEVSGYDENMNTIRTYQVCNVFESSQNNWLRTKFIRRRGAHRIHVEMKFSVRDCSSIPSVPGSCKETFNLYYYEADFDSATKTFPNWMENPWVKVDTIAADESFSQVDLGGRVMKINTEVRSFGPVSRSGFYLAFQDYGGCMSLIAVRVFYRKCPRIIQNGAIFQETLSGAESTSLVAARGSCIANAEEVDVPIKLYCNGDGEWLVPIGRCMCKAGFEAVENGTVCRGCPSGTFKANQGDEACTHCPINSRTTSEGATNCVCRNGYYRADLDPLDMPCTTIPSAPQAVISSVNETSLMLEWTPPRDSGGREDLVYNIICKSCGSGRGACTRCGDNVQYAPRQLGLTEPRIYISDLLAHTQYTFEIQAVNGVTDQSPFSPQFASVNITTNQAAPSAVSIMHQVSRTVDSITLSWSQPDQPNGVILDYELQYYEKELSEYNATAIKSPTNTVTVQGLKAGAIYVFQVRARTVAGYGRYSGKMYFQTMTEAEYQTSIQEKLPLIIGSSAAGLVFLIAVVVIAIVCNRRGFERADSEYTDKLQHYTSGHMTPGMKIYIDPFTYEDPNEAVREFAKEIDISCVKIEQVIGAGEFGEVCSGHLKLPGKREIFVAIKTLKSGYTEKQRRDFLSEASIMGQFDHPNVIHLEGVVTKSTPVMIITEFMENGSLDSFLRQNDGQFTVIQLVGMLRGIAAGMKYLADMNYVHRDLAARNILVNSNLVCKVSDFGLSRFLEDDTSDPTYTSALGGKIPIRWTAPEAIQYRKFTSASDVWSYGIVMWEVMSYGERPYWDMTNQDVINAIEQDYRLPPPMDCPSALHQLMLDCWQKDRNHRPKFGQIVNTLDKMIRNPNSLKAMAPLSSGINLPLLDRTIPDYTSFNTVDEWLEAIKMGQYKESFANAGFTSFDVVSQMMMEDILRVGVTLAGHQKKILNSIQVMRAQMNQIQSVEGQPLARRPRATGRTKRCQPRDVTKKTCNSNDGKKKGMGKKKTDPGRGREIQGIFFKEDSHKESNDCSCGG

Chain of Tyrosine-protein kinase CSK (Homo sapiens) (P41240 2-450 limits assumed): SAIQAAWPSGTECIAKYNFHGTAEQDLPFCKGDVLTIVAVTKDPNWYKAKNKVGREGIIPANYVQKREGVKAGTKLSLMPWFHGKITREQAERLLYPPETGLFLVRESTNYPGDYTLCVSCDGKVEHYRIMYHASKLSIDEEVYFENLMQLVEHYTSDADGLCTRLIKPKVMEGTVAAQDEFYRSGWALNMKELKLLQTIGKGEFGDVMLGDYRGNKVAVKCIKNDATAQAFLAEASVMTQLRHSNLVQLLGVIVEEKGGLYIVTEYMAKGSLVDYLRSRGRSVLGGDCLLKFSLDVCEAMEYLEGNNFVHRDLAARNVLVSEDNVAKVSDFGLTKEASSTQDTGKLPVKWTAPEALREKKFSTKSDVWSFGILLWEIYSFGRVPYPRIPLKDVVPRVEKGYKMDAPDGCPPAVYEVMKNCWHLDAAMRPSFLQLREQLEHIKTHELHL

| Structure (SMILES) | inhibition [1] | inhibition [2] | inhibition [3] | inhibition [4] | inhibition [5] | inhibition [6] | inhibition [7] | inhibition [8] | inhibition [9] | inhibition [10] | inhibition [11] | inhibition [12] | inhibition [13] | inhibition [14] | inhibition [15] | inhibition [16] | inhibition [17] | inhibition [18] | inhibition [19] | inhibition [20] |
| --- | --- | --- | --- | --- | --- | --- | --- | --- | --- | --- | --- | --- | --- | --- | --- | --- | --- | --- | --- | --- |
| NS(=O)(=O)c1ccc(N/N=C2\C(=O)Nc3ccc(C(=O)NCCc4c[nH]cn4)cc32)cc1 | 9.56% | 1.41% | 5.19% | 2% | 4.43% | 5.09% | 5.32% | 3.18% | 3.48% | 2.7% | 1.79% | 3.11% | 5.71% | 1.93% | 1.88% | 7.18% | 8.06% | 10.7% | 16.3% | 11.4% |
| CCn1c(-c2nonc2N)nc2cncc(C(=O)N3CCNCC3)c21 | 4.45% | 1.63% | 1.68% | 1.08% | 2.62% | 3.95% | 3.98% | 3.22% | 5.49% | 2.68% | 3.72% | 0.98% | 3.56% | 1.29% | 1.16% | 3.57% | 2.79% | 9.14% | 11.3% | 10.1% |
| Fc1cccc(COc2ccc(Nc3ncnc4sc(-c5cccs5)cc34)cc2Cl)c1 | 3.11% | -0.48% | 0.6% | – | – | – | – | – | – | – | – | – | – | -3.04% | -2.75% | -3.5% | -1.54% | -0.88% | 2.82% | 5.23% |
